“And” between values parts separate entries of the source, which are not always exact repeats. Identical values can stand only once. This is part of a sample that, as a whole, favours compounds with a hit. Of some 83,000 tested, about 20% had one in any assay.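 Cells were grown in 96-well plates and exposed to the test compound at a single concentration for 48 hours; results are reported as percent growth, with values below 10 considered active.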 The source made the active and inactive calls.

Holding throughout (assay): NCI-60 one-dose screen, 48 h (100 = growth as untreated, 0 = no growth, -100 = all killed)
Common to all, as to conditions: 10 µM unless noted

Test [1] has as its system SR leukemia.
Test [2] has as its system RPMI-8226 leukemia.
Test [3] has as its system OVCAR-8 ovarian.
Test [4] has as its system OVCAR-5 ovarian.
Test [5] relates to OVCAR-4 ovarian.
Test [6] concerns SK-OV-3 ovarian.
The subject of test [7] is IGROV1 ovarian.
Test [8] has as its system OVCAR-3 ovarian.
For test [9], the system named is HS 578T breast.
The test system of test [10] is NCI/ADR-RES ovarian.
In test [11] the test system is T-47D breast.
The subject of test [12] is BT-549 breast.
Test [13] deals with MDA-MB-435 melanoma.
Test [14] deals with HCT-116 colon.
Test [15] deals with HCC-2998 colon.
Test [16] relates to KM12 colon.
Test [17] has as its system SW-620 colon.
For test [18], the system named is MCF7 breast.

On to `C/C=C(/C(=O)NC(N)=O)C(C)C`, for which the growth in test [1] was 88.7% (inactive); in test [2], 113% (inactive); in test [3], 96.2% (inactive); in test [4], 116% (inactive); in test [5] it was 119% (inactive); in test [6], 99.4% (inactive). For the same molecule, the growth in test [7] is 114% (inactive); in test [8], 104% (inactive); in test [9] it was 107% (inactive); in test [10], 107% (inactive); in test [11] it was 99.1% (inactive); in [12], 106% (inactive). For the same molecule, the growth was 107% (inactive) in test [13], 99.5% (inactive) in [14], 115% (inactive) in test [15] and 90.8% (inactive) in [16].

As for `CC1CC(O)CC(C)(C)C1.CC1CC(O)CC(C)(C)C1.CC1CC(O)CC(C)(C)C1.CC1CC(O)CC(C)(C)C1.[Ti]` (stereo not drawn), the growth in test [1] is 81.1% (inactive); in test [3], 106% (inactive); in test [4], 114% (inactive); in test [5] it was 127% (inactive); in [6], 91.4% (inactive); in test [7], 101% (inactive). Also, the growth in [8] is 122% (inactive); in test [9], 99.9% (inactive); in [10], 99.1% (inactive); in test [11] it was 92.7% (inactive); in test [12], 111% (inactive); in test [13] it was 99.6% (inactive). Moreover, the growth is 99.8% (inactive) in test [17]; 99.8% (inactive) in [18]; 99.5% (inactive) in test [14]; 110% (inactive) in test [15]; 103% (inactive) in test [16].

With `O=C(NC(CSSCC(NC(=O)OCc1ccccc1)C(=O)O)C(=O)O)OCc1ccccc1` (stereo not drawn), the growth in test [1] was 67.8% (inactive) and 77.7% (inactive); in [3] it was 79.5% (inactive) and 103% (inactive); in [4] it was 90.9% (inactive) and 99.3% (inactive); in [5] it was 68.3% (inactive) and 104% (inactive); in test [6], 107% (inactive) and 83.5% (inactive); in test [7], 73.1% (inactive) and 106% (inactive). In addition, the growth in [8] was 97.7% (inactive) and 105% (inactive); in test [9], 99.9% (inactive) and 104% (inactive); in [10], 97.2% (inactive) and 101% (inactive); in [11] it was 79.1% (inactive) and 82.4% (inactive); in test [12], 109% (inactive) and 81.3% (inactive); in test [13], 96% (inactive) and 100% (inactive). Also, the growth in test [17] was 94.3% (inactive) and 106% (inactive); in test [18], 94.3% (inactive) and 93.2% (inactive); in test [14], 98.4% (inactive) and 74.7% (inactive); in test [15], 110% (inactive) and 96.2% (inactive); in [16] it was 95.4% (inactive) and 106% (inactive).

As for `CC(=O)Oc1cc(C)c(OC(C)=O)c(C)c1C`, the growth is 118% (inactive) in [1]; 99.8% (inactive) in test [3]; 125% (inactive) in test [4]; 125% (inactive) in [5]; 125% (inactive) in test [6]; 122% (inactive) in test [7]. Moreover, the growth in test [8] was 119% (inactive); in test [9] it was 91.1% (inactive); in test [10], 95.2% (inactive); in test [11] it was 82.2% (inactive); in test [12], 117% (inactive); in test [13] it was 105% (inactive). In addition, the growth was 112% (inactive) in test [14], 105% (inactive) in test [15] and 101% (inactive) in test [16].

As for `C(=N\OCCc1ccccc1)/c1ccccn1`, the growth is 96.5% (inactive) and 84.3% (inactive) in [1]; 108% (inactive) and 103% (inactive) in test [3]; 101% (inactive) and 102% (inactive) in [4]; 114% (inactive) and 113% (inactive) in test [5]; 123% (inactive) in test [6]; 111% (inactive) in test [7]. The growth in test [8] is 105% (inactive) and 104% (inactive); in test [9] it was 117% (inactive) and 105% (inactive); in test [10] it was 117% (inactive) and 104% (inactive); in [11], 114% (inactive); in test [12], 138% (inactive) and 102% (inactive); in test [13], 109% (inactive) and 106% (inactive). Also, the growth in test [17] was 110% (inactive) and 111% (inactive); in test [15], 105% (inactive) and 104% (inactive); in [16] it was 113% (inactive) and 107% (inactive).

For `NC1=NC(c2ccccc2)N=C(Nc2ccccc2)N1` (stereo not drawn), the growth in test [1] is 2.95% (active); in test [3] it was 97.6% (inactive) and 101% (inactive); in [4] it was 101% (inactive) and 94.7% (inactive); in test [5], 117% (inactive) and 62.4% (inactive); in test [6] it was 94.3% (inactive) and 67.6% (inactive); in test [7], 110% (inactive) and 111% (inactive). Further, the growth in test [8] is 9.87% (active) and -1.56% (active); in [9] it was 26.1% (inactive) and 42.4% (inactive); in [10], 111% (inactive) and 109% (inactive); in test [11], 98.4% (inactive) and 106% (inactive); in test [12], 74.5% (inactive) and 83.4% (inactive); in test [13], 18.2% (inactive) and 7.52% (active). The growth in test [17] was 84.4% (inactive) and 94.5% (inactive); in test [18], 13.7% (inactive) and 22% (inactive); in test [14], 59.9% (inactive) and 44.6% (inactive); in test [15], 93.6% (inactive); in [16], 26.1% (inactive) and 51.7% (inactive).

On to `CC(C)(C)C1CCC(=NO)CC1` (stereo not drawn), for which the growth in [1] was 116% (inactive); in [3] it was 91.9% (inactive); in test [4], 90.3% (inactive); in test [5], 97.3% (inactive); in [6] it was 101% (inactive); in [7], 99.5% (inactive). In addition, the growth in test [8] is 104% (inactive); in [9], 102% (inactive); in [10], 103% (inactive); in test [11], 96.6% (inactive); in test [12] it was 115% (inactive); in test [13], 99.8% (inactive). Besides, the figures for the growth in test [17], in test [15] and in [16] were 106% (inactive), 107% (inactive) and 103% (inactive), respectively.

As for `COC(=O)c1nc(N)nc(C(=O)OC)c1C(=O)c1ccc(F)cc1`, the growth is 112% (inactive) in test [1]; 112% (inactive) in test [2]; 107% (inactive) in test [3]; 114% (inactive) in test [4]; 110% (inactive) in test [5]; 108% (inactive) in test [6]. For the same molecule, the growth in [7] was 111% (inactive); in test [8] it was 116% (inactive); in test [9], 102% (inactive); in [10], 109% (inactive); in test [11] it was 105% (inactive); in test [12] it was 120% (inactive). Moreover, the growth was 107% (inactive) in test [13], 110% (inactive) in test [14], 110% (inactive) in test [15] and 107% (inactive) in test [16].

These data come from PubChem BioAssay (NCI).
